Screens: PubChem BioAssay, National Center for Advancing Translational Sciences (NCATS)
HCV inhibitor = blocks hepatitis C virus; 340,000 compounds, 3.4% hits; Potency, µM (titrated, usually from 41.8 µM), most hits filed as inhibitors; Huh7.5.1 HCVcc-Cre infection, luciferase reporter, 44 h
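Compounds are dispensed onto cells plated 4 h earlier at 1,000 per well, with HCVcc-Cre virus (about 0.5 moi) added next. Following 44 h of culture, luminescent signal is measured for 15 sec after 15 min with substrate at room temperature.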
Shiga inhibitor = blocks Shiga toxin action in Vero cells. Vero cells, Shiga toxin protein synthesis inhibition reporter. inhibition, % at 38.7 µM. 290,000 compounds, 9.2% hits; in the data active = inhibition mostly above about 28%, no sharp cut-off; inactive = mostly below about 43%
Pf growth 48h = inhibits P. falciparum growth in the first generation, 48 h; P. falciparum luciferase growth in erythrocytes, 48 h; 310,000 compounds, 5.9% hits; AID 504832; Potency, µM (series often up to 28.7 µM), actives largely listed as inhibitors
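Here the parasites carry a stable luciferase gene and grow inside erythrocytes in Albumax-based RPMI medium with compound for one erythrocytic cycle. Activity is scored as loss of luminescent signal.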
HCMV inh = human cytomegalovirus inhibition | 410,000 compounds, 4.5% hits | activity change, negative = inhibition, % at 57.5 µM | HFF cells, HCMV-luciferase reporter, 72 h; active compounds read low | AID 1259415; in the data active = activity change below about -60%; inconclusive = no clear call, values can overlap the other calls; inactive = above about -39%
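Steps: HFFs plated, 16 h 37C; compounds added; HCMV-luciferase added to MOI 1 PFU/cell; 72 h 37C; OneGlo reagent, 5 min room temperature; luminescence read, normalized to controls.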
Pf growth 96h = P. falciparum growth inhibition at 96 hours | P. falciparum luciferase reporter growth, 96 h | Potency, µM (series often up to 28.7 µM), hits mostly inhibitors | 320,000 compounds, 6.9% hits
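Two-generation exposure (96 h) targets delayed-death phenotype. Reporter parasites carrying integrated firefly luciferase, in red cells at 2% hematocrit and 0.05% parasitemia final, kept at 37 C, 5% CO2; luminescence loss indicates inhibition.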
Cycloheximide cs = counter-screen hit for Shiga toxin inhibitors, cycloheximide. cell reporter, cycloheximide protein synthesis inhibition counterscreen. max response, %. 300,000 compounds, 12% hits. AID 2314; in the data active = max response mostly above about 13%, no sharp cut-off; inactive = mostly below about 14%; note: read at 38.3 µM for the half of the compounds with a filed dose
Numbers stand for hits; n = inactive; u = inconclusive; x = no result given. In the library only some 21% were active in any assay of this set; here they are far more common. Unless noted, calls come from the whole dose curve; as a rule, active = well fitted inhibition curve with a large enough effect; inconclusive = small, poorly fitted or top-dose-only effect, or another doubt; inactive = no such curve, though single readings can be large or run the other way.

SMILES | HCV inhibitor | Shiga inhibitor | Pf growth 48h | HCMV inh | Pf growth 96h | Cycloheximide cs
O=C(Nc1cccs1)Nc1ccc(F)cc1F | n | n | n | n | u | 20.0
COc1cccc(CN2CCCC(N3CCc4ccccc4C3)C2)c1O (stereo not drawn) | n | n | u | u | n | n
CN(C(=O)c1ccc(NC(=O)Cc2cccc(NC(=O)C3CCN(C(=O)C4CCCCC4)CC3)c2)cc1)C1CCCC1 | u | x | u | n | u | x
Cc1cnc(NC(=O)C2COc3ccccc3O2)s1 (stereo not drawn) | n | n | n | u | n | n
S=C(NCc1ccc(Cl)cc1)Nc1ccncc1 | 6.31µM | n | 13.1µM | u | n | n
N=c1c2c3c(sc2ncn1Cc1ccco1)CCCCC3 | n | n | n | n | u | 21.3
Cc1cc(CN2CCC(N3CCC(C(=O)NC4CC4)CC3)CC2)cc(C)c1O | n | n | u | n | n | n
O=C(COC(=O)COc1ccccc1)Nc1ccc(Br)cc1Br | n | x | x | n | x | x
CCOc1ccc(NC(=O)c2cc(S(=O)(=O)NC3CCCC3)ccc2F)cc1 | x | x | x | -60.5 | x | x
COc1ccc2c(c1)-c1nc(/N=C/c3ccc(O)c(OC)c3)sc1CC2 | 11.2µM | n | n | x | u | n
O/N=C/c1ccccc1OCc1ccc(Cl)cc1 | u | 63.1 | n | n | n | 43.8
O=C(Nc1ccc(NC(=O)C2CC2)nc1)c1cccnc1 | n | n | n | n | n | n
CCOC(=O)c1c(NC(=O)c2ccco2)sc2c1CCCCC2 | u | n | x | u | n | n
COC(=O)c1sc(NC(=S)NC(=O)c2ccccc2Cl)nc1C | n | 65 | n | n | n | 40
CC(C)(C)NC(=O)COC(=O)c1snc(C(=O)NC2CCCCC2)c1N | 7.1µM | 37 | n | u | n | 18
O=C(Nc1ccc2oc(-c3ccc4ccccc4c3)nc2c1)c1cccc(Cl)c1Cl | x | x | x | n | x | x
O=C(NN=C(Cc1ccccc1)Cc1ccccc1)C1CC1 | n | n | n | n | n | 20.9
Cc1cccc(OCc2nnc(N)s2)c1C | n | n | u | n | u | n
Cc1ccc(NC(=O)c2c(C)oc3ncn(CC(C)C)c(=O)c23)nc1 | x | x | x | n | x | x
O=C(CSc1nc(-c2ccco2)cc(C(F)(F)F)n1)NC1CCCC1 | u | n | x | -68.1 | n | n
c1ccc(COc2ncnc3c2ncn3CCCNCC2CCCO2)cc1 (stereo not drawn) | n | x | x | n | x | x
CSc1ccc(/C=C/C(=O)OCC(=O)N(C)CCC#N)cc1 | n | 31 | n | n | n | 20
CCCc1nnc(NC(=O)c2cccc(OC)c2)s1 | n | 73.5 | n | n | n | 61.8
O=C(c1ccc2c(=O)n3c(nc2c1)CCC3)N1CCN(S(=O)(=O)c2cccc(F)c2)CC1 | n | x | 11.7µM | n | u | x
COc1cccc(C(=O)c2sc(Nc3ccc(C)cc3C)c(S(=O)(=O)c3ccccc3)c2N)c1 | x | x | x | n | x | x
CCOc1ccc2nc(NC(=O)c3ccc(C)o3)sc2c1 | u | x | x | n | x | x
CCN(CC)C(=O)Cn1cc(C(=O)C(=O)N(CC)C2CCCCC2)c2ccccc21 | n | n | n | n | u | n
COc1ccc(CNC(=O)C2CCN(Cc3nc(-c4ccc(OC)c(OC)c4)oc3C)CC2)cc1 | x | x | x | n | x | x
Cc1cc(=O)oc2ccc(OCC(=O)N(Cc3ccc(F)cc3)Cc3ccco3)cc12 | 3.2µM | 76 | 10µM | n | u | 47
